The list is not random: actives were taken first. Their share in the collection is about 0.95%.
RE007 growth inh – less growth of the S. pombe RE007 Vpr strain; Potency, µM (titrated, usually from 92.2 µM), for inactives: at the top dose activity change, negative = less growth, most hits filed as inhibitors; actives 0.21% (n = 360,000); S. pombe RE007 Vpr strain, BacTiter-Glo ATP luminescence, 24 h; active = well fitted falling curve with a large enough effect; inconclusive = small, poorly fitted or top-dose-only effect; inactive = no such curve, though single readings can be large or run the other way; note: nearly all actives have a fitted effect of over 50% in size
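Fission yeast strain RE007, carrying one chromosomally integrated HIV-1 vpr copy, was seeded at OD 0.01 in PMG+AL medium with 23 nL pinned compound. After 24 h at 30 °C and 99% humidity, viability was read by BacTiter-Glo luminescence.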
LmPK inhibitor – inhibitors of Leishmania mexicana pyruvate kinase | Q27686 | purified LmPK, Kinase-Glo ATP luminescence, 1 h | Potency, µM (top dose mostly 57.5 µM), without a hit: at the highest dose activity change, negative = inhibition, usual class: inhibitors | actives 0.37% (n = 290,000)
Target sequence (Q27686 whole entry, looked up): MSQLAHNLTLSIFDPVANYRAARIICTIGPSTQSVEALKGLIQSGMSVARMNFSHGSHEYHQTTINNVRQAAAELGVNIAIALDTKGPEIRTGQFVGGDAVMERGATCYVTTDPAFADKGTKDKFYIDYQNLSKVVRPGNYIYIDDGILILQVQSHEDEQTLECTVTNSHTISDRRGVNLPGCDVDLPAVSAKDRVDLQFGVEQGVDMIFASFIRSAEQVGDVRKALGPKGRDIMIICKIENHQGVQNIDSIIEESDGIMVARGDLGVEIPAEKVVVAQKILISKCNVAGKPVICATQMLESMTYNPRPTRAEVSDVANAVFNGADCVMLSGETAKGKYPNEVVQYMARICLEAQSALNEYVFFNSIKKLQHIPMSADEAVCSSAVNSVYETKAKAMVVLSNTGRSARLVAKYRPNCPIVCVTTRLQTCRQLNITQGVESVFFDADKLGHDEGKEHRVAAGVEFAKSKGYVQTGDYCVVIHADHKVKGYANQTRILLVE
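qHTS format; LmPK 0.1 nM; substrates PEP 0.5 mM and ADP 0.1 mM. One-hour room-temperature incubation, then coupled luciferase luminescence; 0.5 nM enzyme wells mark activation.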
Giardia FBPA inh – blocks Giardia fructose-bisphosphate aldolase activity | A8B2U2 | purified Giardia FBPA | AID 2451 | Potency, µM (doses to about 59.6 µM), without a hit: at the highest dose activity, negative = inhibition, actives largely listed as inhibitors | actives 0.71% (n = 290,000); note: nearly all actives have a fitted effect of over 55% in size
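40 nM FBPA preincubated 10 min at RT with compound (up to 57.5 uM final), then substrate plus GAPDH/TPI/NAD/arsenate coupling and diaphorase/resazurin added. Fluorescence read after 20 min at RT, 525/598 nm.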
Tb PYK inh – T. brucei pyruvate kinase inhibition. TbPYK enzyme, Kinase-Glo Plus ATP luminescence, 45 min. Potency, µM (series often up to 76.8 µM), for inactives: top-dose activity, negative = inhibition, actives largely listed as inhibitors. actives 0.12% (n = 410,000). AID 624173; note: nearly all actives have a fitted effect of over 50% in size
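Luminescent Kinase-Glo Plus end-point after 45 min room-temperature reaction of T. brucei pyruvate kinase started with 130 uM ADP (final). Buffer TEA 50 mM pH 7.2 with KCl, MgCl2, BSA, Tween-20; titration-based qHTS with fitted concentration-effect curves.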
The depositor's hits bear a star; ? = inconclusive; · = no result given; [ ] = remark or other dose. Unless noted, calls come from the whole dose curve; as a rule, active = well fitted curve in the direction sought with a large enough effect; inconclusive = small, poorly fitted or top-dose-only effect, or another doubt; inactive = no such curve, though single readings can be large; an effect the other way counts as inactive or inconclusive. % is set by controls: 0 for no effect and ±100 for the full control effect; potency is the fitted concentration of half-maximal effect.

SMILES | RE007 growth inh | LmPK inhibitor | Giardia FBPA inh | Tb PYK inh
CCCCCC(=O)N(O)C1CC(=O)N(c2ccccc2)C1=O (stereo not given) | 10µM* | 3% | -3% | -15%
Nc1ccc(S(=O)(=O)c2cc(O)c3ccccc3c2O)cc1 | -4% | · | · | 11µM*
CC(C)(C)C1C/C(=C/c2ccccn2)C(=O)/C(=C/c2ccccn2)C1 (stereo not given) | -11% | 0% | ? | 6%
CCOC(=O)c1ccc(N2C(=O)CC(Sc3nnc(C)s3)C2=O)cc1 (stereo not given) | 20µM* | 4% | -21% | ?
CC(N)C(=O)c1ccccc1 (stereo not given) | · | · | · | 1%[157 µM]
COC(=O)c1sc(NC(=O)c2ccco2)nc1C | -6% | -26% | 9% | -6%
COc1cccc(NC(=O)Cn2cc(S(=O)(=O)Cc3ccccc3F)c3ccccc32)c1 | · | · | · | 1%[15.4 µM]
CC1=C(O)C(=O)C=C2C1=CC=C1C2(C)CCC2(C)C3CC(C)(C(=O)O)CCC3(C)CCC12C (stereo not given) | ? | · | · | 35µM*
CCc1ccccc1NC(=O)CSc1nc2c(oc3ccccc32)c(=O)n1C | · | · | · | -1%
COc1ccc(Nc2cc(C)c3c(O)cccc3n2)cc1 | -8% | -14% | ? | -20%
O=[N+]([O-])c1ccc(N2CCOCC2)c2c1no[n+]2[O-] | 45µM* | · | · | -15%
C=CCn1c(-c2c[nH]c3ccccc23)n[nH]c1=S | -2% | 22µM* | -5% | ?
NC1=CC(=O)c2cccc3cccc1c23 | · | -2% | 20µM* | ·
CC[C@H](NC(C)C)[C@H](O)c1ccc(O)c(O)c1 | · | · | 3.5µM* | 0%
Oc1ccccc1-c1nc2c3ccccc3c3ccccc3c2[nH]1 | -13% | 9% | 18µM* | -12%
CCOc1cc(N2CCOCC2)c(OCC)cc1NC(C)C(=O)N1CCN(CC)CC1 (stereo not given) | -15% | -7% | 5µM* | 5%
COc1cccc(C=Nc2cc(C)on2)c1O | 4% | 16µM* | 0% | -3%
O=C1C=CC(=Nc2ccc3c(c2)Cc2cc(F)ccc2-3)O1 | 3.2µM* | · | · | ?
COc1ccc(Cl)cc1NC(=S)NCCN1CCOCC1 | -7% | 0% | 0% | -4%
COC(=O)[C@H]1O[C@@H](c2cc(OC)c(C)c(OC)c2OCc2ccccc2)[C@H](C)[C@@H]2O[C@]12C | · | · | -3% | ·
Cc1cccc(Cl)c1OCCN1CCCC1 | -9% | -12% | 25µM* | 7%
COc1ccc(C)cc1NC(=O)c1cnc2ccc(C)cn2c1=O | · | · | · | 1%
c1ccc(-c2nc3cc4ccccc4cc3[nH]2)nc1 | ? | 16µM* | -21% | -19%
CCCCn1c(-c2c(Cl)c(C)nn2C)n[nH]c1=S | 16% | -26% | -4% | 10µM*
COc1cccc(NC(=O)CN(C)CC(=O)Nc2ccc(Br)cc2)c1 | 1% | -1% | -8% | 6%
SMILES | RE007 growth inh | LmPK inhibitor | Giardia FBPA inh | Tb PYK inh
CCOC(=O)c1c(-c2ccc(OC)c(OC)c2)csc1NC(=O)c1ccc(F)cc1 | · | · | · | 1%
CC(Oc1ccccc1)C(=O)Nc1ccc(C(=O)OCc2cc(=O)n3ccsc3n2)cc1 (stereo not given) | · | · | · | -2%
Oc1ccc(/C=N/Nc2ccnc3cc(Cl)ccc23)cc1O | 5% | 6% | -8% | 2%
Cc1ccc(CNC(=O)c2c[nH]c3ccc(S(=O)(=O)Nc4ccc(C(C)C)cc4)cc3c2=O)cc1 | · | · | · | 5%[15.4 µM]
COc1ccc(OC)c(-n2c(-c3cc(-c4ccccc4)n[nH]3)n[nH]c2=S)c1 | -9% | 10µM* | 11% | ?
N#Cc1ccc2c(=O)n(-c3ccccc3)sc2c1 | 10µM* | · | · | 3.2µM*
CC1CC2(C)Oc3ccccc3C3OCC1(COC(=O)Nc1ccccc1)C(C)C32 (stereo not given) | · | · | -6% | ·
CC(C)C[C@H](NC(=O)CNC(=O)c1cc(Cl)ccc1Cl)B(O)O | · | · | · | 1%
COc1ccc(C(=O)CSc2ccc(-c3ccccc3)nn2)cc1 | -15% | 7% | -8% | -3%
CCOc1ccc(/C=C/C(=O)c2ccccc2)cc1 | · | 16µM* | -2% | -6%
Cc1ccc(S(=O)(=O)n2c(N)nc3ccccc32)cc1 | -6% | 2% | 0% | 4%
Cc1ccc2nc(-c3cccc(N)c3)[nH]c2c1 | ? | 16µM* | -20% | -15%

From PubChem BioAssay
